In PubChem BioAssay AID2284186 (EPA ToxCast):
Calls of active or inactive are those of the source. The calls were made as follows: active = hit-call score of the fitted dose curve at least 0.9, where 1 is the maximum; inactive = score below 0.9.

What follows are compounds tested against Glucocorticoid receptor (Homo sapiens) (UniProt P04150) (assay: ERF_FR_NR_hGR: Eurofins (ERF) Nuclear Receptor (NR) Radioligand Binding LeadHunter Assay for human Glucocorticoid Receptor (GR) Agonism, conducted at France lab site).
Chain of Glucocorticoid receptor (Homo sapiens) (P04150 whole entry, looked up): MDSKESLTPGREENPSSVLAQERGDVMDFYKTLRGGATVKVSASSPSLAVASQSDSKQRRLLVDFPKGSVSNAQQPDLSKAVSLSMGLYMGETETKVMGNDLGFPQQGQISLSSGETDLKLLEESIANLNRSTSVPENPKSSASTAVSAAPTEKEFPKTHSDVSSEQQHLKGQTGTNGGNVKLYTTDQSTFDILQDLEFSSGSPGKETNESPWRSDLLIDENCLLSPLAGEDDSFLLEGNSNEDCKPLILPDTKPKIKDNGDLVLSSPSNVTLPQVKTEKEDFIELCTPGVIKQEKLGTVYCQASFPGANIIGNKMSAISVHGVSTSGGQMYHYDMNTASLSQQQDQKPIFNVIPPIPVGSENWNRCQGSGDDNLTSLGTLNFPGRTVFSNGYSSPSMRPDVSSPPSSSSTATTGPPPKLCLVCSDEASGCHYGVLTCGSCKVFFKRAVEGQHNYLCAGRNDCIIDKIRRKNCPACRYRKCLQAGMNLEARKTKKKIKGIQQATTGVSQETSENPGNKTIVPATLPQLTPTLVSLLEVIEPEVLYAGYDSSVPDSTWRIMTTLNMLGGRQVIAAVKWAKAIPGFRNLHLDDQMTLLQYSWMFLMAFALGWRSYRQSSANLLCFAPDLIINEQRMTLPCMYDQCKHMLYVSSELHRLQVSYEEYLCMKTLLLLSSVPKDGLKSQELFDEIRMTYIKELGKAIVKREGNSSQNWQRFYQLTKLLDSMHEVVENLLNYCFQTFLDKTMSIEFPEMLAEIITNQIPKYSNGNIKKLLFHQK
Description: ERF_FR_NR_hGR is a biochemical, single-readout assay that uses extracted gene-proteins in a cell-free assay. Measurements were taken 6 hour after chemical dosing in a 96-well plate. See GR Human Glucocorticoid NHR Binding (Agonist Radioligand) Assay, Cerep.ERF_FR_NR_hGR is an assay component calculated from the ERF_FR_NR_hGR assay. It is designed to measure radioligand binding using a type of binding reporter as detected by scintillation counting with radiometry technology.Data from the assay component ERF_FR_NR_hGR was analyzed at the assay endpoint, ERF_FR_NR_hGR, in the positive analysis fitting direction relative to DMSO as the negative control and baseline of activity. Using a type of binding reporter, gain-of-signal activity can be used to understand changes in binding as they relate to gene NR3C1. To generalize the intended target to other relatable targets, this assay endpoint is annotated to the nuclear receptor intended target family, where the subfamily is steroidal.
Human cells are incubated for 24 hours at 4C with [3H]dexamethasone ([…]) ligand and Dexamethazone as control inhibitor. Test Sample Requirements: Minimum for 1) Screen: 60 ul of 10 mM stock -OR- 1 mg (pre-weighed) for 10 uM final testing. 2) Dose Response: 90 ul of 10 mM stock -OR- 1 mg (pre-weighed) for a top concentration at 10 uM.

How did the AC50 turn out when `O=C(/C=C/c1ccc(O)cc1)CC(=O)/C=C/c1ccc(O)cc1` was run?
Its AC50 is 969 nM (active).
